Source: the supplement of paper PMC12494721
Where a name gives a salt, the structure may show the parent alone.

Key:
Conditions in all cases: incubation time: 27 h, anaerobic, 37 °C;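 for the amine columns active = adjusted P below 0.05 in both replicates with a change the same way and a mean fold change under 0.8 or over 1.25; inactive = the rest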
[1] = system: Clostridium sporogenes DSM 1664; experiment: growth (OD595) fold change vs plate DMSO controls (fold change (ratio)); higher = more growth
In short: (§1)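 The reported measure is growth: the fold change against the median of DMSO controls on the plate. Absorbance at 595 nm from anaerobic 96-well mGAM cultures grown for 27 h at 37 °C was blank-subtracted, corrected for background with 20 µM compound solutions in water, and converted to OD with a calibration factor of 5. Fold changes above 1.5 appear as NA, and values are the mean of 2 biological replicates.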

Escherichia coli IAI1 [2] = experiment: as above
In short: as §1

[3] = system: Klebsiella aerogenes DSM 30053; experiment: as above
In short: as §1

[4] = system: Ruminococcus gnavus DSM 108212; experiment: as above
In short: as §1

[5] = system: Klebsiella aerogenes DSM 30053; experiment: fold change of Histamine concentration vs plate DMSO controls (fold change (ratio)); higher = more amine produced, active = hit call of the paper (significant change in both replicates, either direction)
In short: (§2)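 Anaerobic mGAM cultures of four gut bacterial strains were grown at 37 °C for 27 h in 80 µL wells, starting at OD 0.1 before 1:1 dilution. Compounds were at 20 µM final (sweeteners 50 µM). Whole cultures were extracted with cold acetonitrile/methanol containing 0.1% formic acid and centrifuged. Amines were quantified by LC–triple-quadrupole MS (dynamic MRM) against external calibration curves and drift-corrected within batch. Each value is the fold change versus plate DMSO controls, averaged over 2 biological replicates.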

[6] = system: Clostridium sporogenes DSM 1664; experiment: fold change of Tryptamine concentration vs plate DMSO controls (fold change (ratio)); higher = more amine produced, active = hit call of the paper (significant change in both replicates, either direction)
In short: as §2

[7] = system: Ruminococcus gnavus DSM 108212; experiment: as above
In short: as §2

Escherichia coli IAI1 [8] = experiment: fold change of Putrescine concentration vs plate DMSO controls (fold change (ratio)); higher = more amine produced, active = hit call of the paper (significant change in both replicates, either direction)
In short: as §2

[9] = system: Klebsiella aerogenes DSM 30053; experiment: as above
In short: as §2

Escherichia coli IAI1 [10] = experiment: fold change of Cadaverine concentration vs plate DMSO controls (fold change (ratio)); higher = more amine produced, active = hit call of the paper (significant change in both replicates, either direction)
In short: as §2

[11] = system: Klebsiella aerogenes DSM 30053; experiment: as above
In short: as §2

[12] = system: Ruminococcus gnavus DSM 108212; experiment: fold change of 2-Phenylethylamine concentration vs plate DMSO controls (fold change (ratio)); higher = more amine produced, active = hit call of the paper (significant change in both replicates, either direction)
In short: as §2

O=C(Oc1ccccc1)c1ccccc1O [Phenyl salicylate] (20 µM)
growth [1]: 1.08 | growth (Escherichia coli IAI1 [2]): 0.961 | growth [3]: 0.971 | growth [4]: 1.04 | fold change of Histamine concentration [5]: 1.09 (inactive) | fold change of Tryptamine concentration [6]: 1.12 (inactive) | fold change of Tryptamine concentration [7]: 1.08 (inactive) | fold change of Putrescine concentration (Escherichia coli IAI1 [8]): 1.03 (inactive) | fold change of Putrescine concentration [9]: 0.942 (inactive) | fold change of Cadaverine concentration (Escherichia coli IAI1 [10]): 0.916 (inactive) | fold change of Cadaverine concentration [11]: 1 (inactive) | fold change of 2-Phenylethylamine concentration [12]: 1.13 (inactive)

CC(=O)Oc1cccc2c1C(=O)c1c(OC(C)=O)cc(C(=O)O)cc1C2=O [Diacerein] (20 µM)
growth [1]: 0.926 | growth (Escherichia coli IAI1 [2]): 0.994 | growth [3]: 0.96 | growth [4]: 0.904 | fold change of Histamine concentration [5]: 0.952 (inactive) | fold change of Tryptamine concentration [6]: 1.02 (inactive) | fold change of Tryptamine concentration [7]: 0.905 (inactive) | fold change of Putrescine concentration (Escherichia coli IAI1 [8]): 1.08 (inactive) | fold change of Putrescine concentration [9]: 0.956 (inactive) | fold change of Cadaverine concentration (Escherichia coli IAI1 [10]): 1.02 (inactive) | fold change of Cadaverine concentration [11]: 1 (inactive) | fold change of 2-Phenylethylamine concentration [12]: 0.916 (inactive)

NC(=O)c1cnccn1 [Pyrazinamide] (20 µM)
growth [1]: 0.992 | growth (Escherichia coli IAI1 [2]): 1.04 | growth [3]: 1 | growth [4]: 1.12 | fold change of Histamine concentration [5]: 0.957 (inactive) | fold change of Tryptamine concentration [6]: 1.04 (inactive) | fold change of Tryptamine concentration [7]: 0.958 (inactive) | fold change of Putrescine concentration (Escherichia coli IAI1 [8]): 1.01 (inactive) | fold change of Putrescine concentration [9]: 1 (inactive) | fold change of Cadaverine concentration (Escherichia coli IAI1 [10]): 0.98 (inactive) | fold change of Cadaverine concentration [11]: 1.01 (inactive) | fold change of 2-Phenylethylamine concentration [12]: 0.906 (inactive)

O=C(Nc1ccccc1)OCC(CN1CCCCC1)OC(=O)Nc1ccccc1 (configuration not stated) [Diperodon hydrochloride] (20 µM)
growth [1]: 1.11 | growth (Escherichia coli IAI1 [2]): 0.998 | growth [3]: 0.962 | growth [4]: 0.942 | fold change of Histamine concentration [5]: 1.05 (inactive) | fold change of Tryptamine concentration [6]: 0.94 (inactive) | fold change of Tryptamine concentration [7]: 0.952 (inactive) | fold change of Putrescine concentration (Escherichia coli IAI1 [8]): 0.975 (inactive) | fold change of Putrescine concentration [9]: 1.03 (inactive) | fold change of Cadaverine concentration (Escherichia coli IAI1 [10]): 1.03 (inactive) | fold change of Cadaverine concentration [11]: 0.976 (inactive) | fold change of 2-Phenylethylamine concentration [12]: 0.923 (inactive)

C[C@@H]1C[C@H]2[C@@H]3C[C@H](F)C4=CC(=O)C=C[C@]4(C)[C@@]3(F)[C@@H](O)C[C@]2(C)[C@@]1(O)C(=O)COC(=O)C(C)(C)C [Flumethasone pivalate] (20 µM)
growth [1]: 0.889 | growth (Escherichia coli IAI1 [2]): 0.954 | growth [3]: 1 | growth [4]: 0.811 | fold change of Histamine concentration [5]: 1.04 (inactive) | fold change of Tryptamine concentration [6]: 1 (inactive) | fold change of Tryptamine concentration [7]: 1.04 (inactive) | fold change of Putrescine concentration (Escherichia coli IAI1 [8]): 1 (inactive) | fold change of Putrescine concentration [9]: 0.998 (inactive) | fold change of Cadaverine concentration (Escherichia coli IAI1 [10]): 1.02 (inactive) | fold change of Cadaverine concentration [11]: 0.984 (inactive) | fold change of 2-Phenylethylamine concentration [12]: 1.05 (inactive)

COc1ccc(OC)c(C(O)CNC(=O)CN)c1 (configuration not stated) [Midodrine hydrochloride] (20 µM)
growth [1]: 1.08 | growth (Escherichia coli IAI1 [2]): 1.03 | growth [3]: 1.09 | growth [4]: 0.949 | fold change of Histamine concentration [5]: 1.05 (inactive) | fold change of Tryptamine concentration [6]: 1.03 (inactive) | fold change of Tryptamine concentration [7]: 1 (inactive) | fold change of Putrescine concentration (Escherichia coli IAI1 [8]): 1.01 (inactive) | fold change of Putrescine concentration [9]: 1 (inactive) | fold change of Cadaverine concentration (Escherichia coli IAI1 [10]): 0.995 (inactive) | fold change of Cadaverine concentration [11]: 0.995 (inactive) | fold change of 2-Phenylethylamine concentration [12]: 1 (inactive)

CC(N)CCCC(C)(C)O (configuration not stated) [Heptaminol hydrochloride] (20 µM)
growth [1]: 1.01 | growth (Escherichia coli IAI1 [2]): 1.1 | growth [3]: 0.998 | growth [4]: 1.12 | fold change of Histamine concentration [5]: 0.999 (inactive) | fold change of Tryptamine concentration [6]: 0.988 (inactive) | fold change of Tryptamine concentration [7]: 1.01 (inactive) | fold change of Putrescine concentration (Escherichia coli IAI1 [8]): 1.05 (inactive) | fold change of Putrescine concentration [9]: 1 (inactive) | fold change of Cadaverine concentration (Escherichia coli IAI1 [10]): 1.04 (inactive) | fold change of Cadaverine concentration [11]: 0.994 (inactive) | fold change of 2-Phenylethylamine concentration [12]: 1.05 (inactive)

CCC(=O)O[C@]1(C(=O)CCl)[C@@H](C)C[C@H]2[C@@H]3CCC4=CC(=O)C=C[C@]4(C)[C@@]3(F)[C@@H](O)C[C@@]21C [Clobetasol propionate] (20 µM)
growth [1]: 1.36 | growth (Escherichia coli IAI1 [2]): 1.06 | growth [3]: 1.06 | growth [4]: 0.908 | fold change of Histamine concentration [5]: 0.98 (inactive) | fold change of Tryptamine concentration [6]: 1.02 (inactive) | fold change of Tryptamine concentration [7]: 0.96 (inactive) | fold change of Putrescine concentration (Escherichia coli IAI1 [8]): 0.988 (inactive) | fold change of Putrescine concentration [9]: 1.02 (inactive) | fold change of Cadaverine concentration (Escherichia coli IAI1 [10]): 1.01 (inactive) | fold change of Cadaverine concentration [11]: 0.999 (inactive) | fold change of 2-Phenylethylamine concentration [12]: 0.936 (inactive)

CC(Cc1cccc(C(F)(F)F)c1)NCCOC(=O)c1ccccc1 (configuration not stated) [Benfluorex] (20 µM)
growth [1]: 1.08 | growth (Escherichia coli IAI1 [2]): 0.988 | growth [3]: 0.966 | growth [4]: 0.795 | fold change of Histamine concentration [5]: 1.02 (inactive) | fold change of Tryptamine concentration [6]: 0.988 (inactive) | fold change of Tryptamine concentration [7]: 0.786 (active) | fold change of Putrescine concentration (Escherichia coli IAI1 [8]): 1.06 (inactive) | fold change of Putrescine concentration [9]: 1 (inactive) | fold change of Cadaverine concentration (Escherichia coli IAI1 [10]): 0.975 (inactive) | fold change of Cadaverine concentration [11]: 0.99 (inactive) | fold change of 2-Phenylethylamine concentration [12]: 0.797 (inactive)

CCCc1c2oc(C(=O)O)cc(=O)c2cc2c(=O)cc(C(=O)O)n(CC)c12 [Nedocromil sodium] (20 µM)
growth [1]: 0.949 | growth (Escherichia coli IAI1 [2]): 0.993 | growth [3]: 1 | growth [4]: 0.981 | fold change of Histamine concentration [5]: 1.06 (inactive) | fold change of Tryptamine concentration [6]: 0.924 (inactive) | fold change of Tryptamine concentration [7]: 0.987 (inactive) | fold change of Putrescine concentration (Escherichia coli IAI1 [8]): 0.999 (inactive) | fold change of Putrescine concentration [9]: 1.01 (inactive) | fold change of Cadaverine concentration (Escherichia coli IAI1 [10]): 1.04 (inactive) | fold change of Cadaverine concentration [11]: 0.984 (inactive) | fold change of 2-Phenylethylamine concentration [12]: 1 (inactive)

O=c1cc(-c2ccc(O)c(O)c2)oc2cc(O)cc(O)c12 [Luteolin] (20 µM)
growth [1]: 0.877 | growth (Escherichia coli IAI1 [2]): 0.977 | growth [3]: 0.977 | growth [4]: 1.11 | fold change of Histamine concentration [5]: 0.969 (inactive) | fold change of Tryptamine concentration [6]: 0.776 (inactive) | fold change of Tryptamine concentration [7]: 0.985 (inactive) | fold change of Putrescine concentration (Escherichia coli IAI1 [8]): 1.07 (inactive) | fold change of Putrescine concentration [9]: 0.991 (inactive) | fold change of Cadaverine concentration (Escherichia coli IAI1 [10]): 1.03 (inactive) | fold change of Cadaverine concentration [11]: 1.02 (inactive) | fold change of 2-Phenylethylamine concentration [12]: 1.08 (inactive)
